Drawing on PubChem BioAssay (NCI), this text covers growth for nine compounds.

Experiment in all cases: NCI-60 one-dose screen, 48 h (100 = growth as untreated, 0 = no growth, -100 = all killed)
Holding throughout (settings): 10 µM unless noted

Experiment [1] has as its system SR leukemia.
Experiment [2] concerns RPMI-8226 leukemia.
Experiment [3] relates to OVCAR-8 ovarian.
Experiment [4] relates to OVCAR-5 ovarian.
The subject of experiment [5] is SK-OV-3 ovarian.
In experiment [6] the test system is IGROV1 ovarian.
Experiment [7] has as its system HS 578T breast.
Experiment [8] concerns NCI/ADR-RES ovarian.
The test system of experiment [9] is T-47D breast.
The test system of experiment [10] is BT-549 breast.
Experiment [11] concerns MDA-MB-435 melanoma.
Experiment [12] has as its system SW-620 colon.
Experiment [13] relates to MCF7 breast.
Experiment [14] deals with HCT-116 colon.
In experiment [15] the test system is HCC-2998 colon.
In experiment [16] the test system is KM12 colon.
Experiment [17] has as its system OVCAR-3 ovarian.
For experiment [18], the system named is OVCAR-4 ovarian.

Compounds without any hit were thinned out: in the full panel of roughly 83,000, 20% have a hit.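 Step 1: grow cells in 96-well plates. Step 2: add test compound at a single concentration. Step 3: incubate 48 h. Step 4: record percent growth.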 Values without a mark were called inactive. Active and inactive are the calls of the source. How the source made its calls: active means growth percent below 10; inactive means the rest.

As to `CC(O)c1cc2ccccc2c(=O)o1` (stereo not given), the growth in [1] is 96.2%; in experiment [2], 96.8%; in experiment [3] it was 102%; in experiment [4], 103%; in [5], 99.8%; in experiment [6], 107%. Moreover, the growth was 103% in [7]; 101% in experiment [8]; 104% in experiment [9]; 105% in [10]; 96.3% in experiment [11]; 98.9% in experiment [12]. In addition, the growth in experiment [13] was 91.5%; in experiment [14], 108%; in [15], 99.9%; in [16], 106%.
Consider `CC(C)(C)c1ccc(C(=O)Nc2sc3c(c2C(N)=O)CCC(O)C3)cc1` (stereo not given), for which the growth in experiment [1] is 25.8%; in experiment [2], 16.3%; in [3] it was 43.4%; in [4], 66.5%; in experiment [5] it was 70.1%; in experiment [6], 44.9%. The growth in [17] is 55.3%; in [7], 82.9%; in experiment [8], 49.9%; in experiment [9], 28.8%; in [10] it was 58.5%; in [11] it was 32.2%. Moreover, the growth was 7.55% (active) in [12]; 5.17% (active) in experiment [13]; 26.3% in [14]; 37.4% in experiment [15]; 11.7% in experiment [16].
Take `CCCCCc1ccc(S(=O)(=O)Nc2cccc(-c3csc(NC(=O)CCCCCN4CCN(CCO)CC4)n3)c2)cc1`: the growth in [1] was -19.2% (active); in experiment [2], 7.46% (active); in experiment [3], 96.7%; in experiment [4], 91.6%; in [5], 96.8%; in experiment [6], 84.5%. The growth in experiment [17] is 75.6%; in experiment [7] it was 86.1%; in experiment [8] it was 99.6%; in [10] it was 102%; in [11], 36.8%; in experiment [12], 25.6%. Moreover, the growth in experiment [13] is 19.8%; in [14], 30.3%; in experiment [15] it was 41.5%; in experiment [16] it was 88%.
Consider `O=c1c2ccccc2nc(COc2ccccc2)n1NS(=O)(=O)c1ccc(Cl)cc1`, for which the growth in experiment [1] was 57.6%; in experiment [2], 95.6%; in [3], 92%; in experiment [4], 91.2%; in experiment [18], 95.2%; in [6], 61.7%. Further, the growth in experiment [17] is 103%; in experiment [7], 75%; in experiment [8], 73%; in experiment [9], 74.8%; in experiment [10], 106%; in [11], 5.47% (active). Further, the growth in experiment [12] was 64.1%; in experiment [13], 41.9%; in experiment [14] it was 83.6%; in experiment [16], 55.2%.
With `CC(C)(C)c1ccc(C(=O)Nc2sc3c(c2C(N)=O)CC/C(=N\O)C3)cc1`, the growth is 6.35% (active) in [1]; -16.7% (active) in [2]; 15.8% in [3]; 26.6% in experiment [4]; 35.1% in experiment [5]; 27.6% in [6]. In addition, the growth in experiment [17] is 12.6%; in experiment [7], 38.7%; in experiment [8] it was 11.7%; in experiment [9], 1.45% (active); in [10], 16.2%; in experiment [11] it was 13.6%. Besides, the growth in [12] is 17.6%; in [13] it was 5.51% (active); in [14], 10.5%; in [15], 34.3%; in [16], 6.97% (active).
`CS(=O)(=O)Nc1cc(-c2ccc3ncc(C#N)c(NCc4ccccc4F)c3c2)cnc1Cl`: the growth in experiment [1] was 3.57% (active); in experiment [2], -22% (active); in experiment [3], 7.93% (active); in experiment [4] it was 16.8%; in experiment [5] it was -13.7% (active); in [6] it was -29.1% (active). Further, the growth in [17] was 3.41% (active); in [7] it was -22% (active); in experiment [8], 25%; in [9], 3.78% (active); in [10] it was -8.8% (active); in experiment [11], 6.84% (active). In addition, the growth is 8.38% (active) in experiment [12]; 4.76% (active) in experiment [13]; 4.1% (active) in experiment [14]; -1.68% (active) in experiment [15]; 11.5% in experiment [16].
Consider `COc1ccccc1-n1cc(C#N)c(N)c1C(=O)c1ccc(C)cc1`, for which the growth in experiment [1] is 49.4%; in experiment [2] it was 99.7%; in [3], 95%; in [4], 103%; in experiment [5], 93.5%; in experiment [6] it was 84.6%. Moreover, the growth in experiment [17] was 94.6%; in [7], 85.6%; in experiment [8], 60.2%; in experiment [9] it was 82.1%; in [10] it was 83.9%; in [11], 5.3% (active). The growth in [12] is 52.4%; in experiment [13], 51.3%; in [14], 76.8%; in experiment [15], 80.9%; in experiment [16], 59.6%.
Turning to `O=C(NNc1nc2cc(F)c(F)cc2n2c(CN3CC4CNCC4C3)ccc12)c1ncccn1` (stereo not given), the growth in [1] is 1.34% (active); in experiment [2] it was 18.7%; in [3], 7.54% (active); in experiment [4], 40%; in experiment [5], 7.21% (active); in experiment [6] it was 14.9%. In addition, the growth was 34.6% in experiment [17]; 71.5% in experiment [7]; 62.3% in experiment [8]; 13.8% in experiment [9]; 28.1% in [10]; 20.4% in experiment [11]. Further, the growth is 22.6% in experiment [12]; 9.66% (active) in [13]; 11.7% in experiment [14]; 24.7% in experiment [15]; 19.2% in [16].
In the case of `Cc1ccc(-n2cc(/C=N/NC(=O)c3ccncc3)c(-c3ccc(S(C)(=O)=O)cc3)n2)cc1`, the growth in experiment [1] is 63.5%; in experiment [2], 96.5%; in [3], 98.7%; in [4], 103%; in experiment [5], 96.1%; in experiment [6], 77.8%. For the same compound, the growth was 82.3% in experiment [17]; 90.3% in experiment [7]; 51.7% in [8]; 93.1% in experiment [9]; 74.1% in experiment [10]; 23.6% in [11]. The growth in experiment [12] was 64.6%; in experiment [13], 72.2%; in experiment [14], 61.1%; in [15], 98.1%; in experiment [16], 58%.
